# Among all 5,500 compounds or so, about 2,000 (36%) were called active. Not shown: some 18% with an inconclusive outcome. Some of the results follow. A number with no mark means an inactive call. No stated cut-off is given here; in the data, active means normalized growth mostly below about 0.91 (no sharp cut-off); inconclusive means no clear call, values can overlap the other calls; inactive means mostly above about 0.92.
# Assay: chemical genetic growth profiling, strain panel (AID 1159580);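 further: tested at 20 µM; growth read once vehicle control cultures reached saturation at 30 °C; 1 = growth at the plate median or of vehicle wells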
# Conditions: S. cerevisiae deletion strains, growth OD
structure (smiles),measurement,setting,value
CC1OC(=O)C(C(C)C)NC(=O)C(C(C)C)OC(=O)C(C(C)C)NC(=O)C(C)OC(=O)C(C(C)C)NC(=O)C(C(C)C)OC(=O)C(C(C)C)NC(=O)C(C)OC(=O)C(C(C)C)NC(=O)C(C(C)C)OC(=O)C(C(C)C)NC1=O (stereo unspecified),normalized growth,"locus YAL021C, strain ccr4, stronger effect = lower value",0.202 (active)
same,normalized growth,"locus YAL026C, strain drs2, stronger effect = lower value",0.544 (active)
same,normalized growth,"locus YAL030W, strain snc1, stronger effect = lower value",0.326 (active)
same,normalized growth,"locus YBL061C, strain skt5, stronger effect = lower value",0.229 (active)
same,normalized growth,"locus YBR009C, strain hhf1, stronger effect = lower value",0.223 (active)
same,normalized growth,"locus YBR023C, strain chs3, stronger effect = lower value",0.23 (active)
same,normalized growth,"locus YBR171W, strain sec66, stronger effect = lower value",0.54 (active)
same,normalized growth,"locus YBR231C, strain swc5, stronger effect = lower value",0.286 (active)
same,normalized growth,"locus YBR279W, strain paf1, stronger effect = lower value",0.544 (active)
same,normalized growth,"locus YCL011C, strain gbp2, stronger effect = lower value",0.28 (active)
same,normalized growth,"locus YCL016C, strain dcc1, stronger effect = lower value",0.238 (active)
same,normalized growth,"locus YCL069W, strain vba3, stronger effect = lower value",0.51 (active)
same,normalized growth,"locus YCR088W, strain abp1, stronger effect = lower value",0.51 (active)
same,normalized growth,"locus YDL005C, strain med2, stronger effect = lower value",0.332 (active)
same,normalized growth,"locus YDL040C, strain nat1, stronger effect = lower value",0.468 (active)
same,normalized growth,"locus YDR001C, strain nth1, stronger effect = lower value",0.615 (active)
same,normalized growth,"locus YDR069C, strain doa4, stronger effect = lower value",0.383 (active)
same,normalized growth,"locus YDR137W, strain rgp1, stronger effect = lower value",0.144 (active)
same,normalized growth,"locus YDR159W, strain sac3, stronger effect = lower value",0.318 (active)
same,normalized growth,"locus YDR195W, strain ref2",0.336 (active)
same,normalized growth,"locus YDR297W, strain sur2, stronger effect = lower value",0.404 (active)
same,normalized growth,"locus YDR334W, strain swr1, stronger effect = lower value",0.494 (active)
same,normalized growth,"locus YDR335W, strain msn5, stronger effect = lower value",0.697 (active)
same,normalized growth,"locus YDR392W, strain spt3, stronger effect = lower value",0.148 (active)
same,normalized growth,"locus YEL003W, strain gim4, stronger effect = lower value",0.357 (active)
same,normalized growth,"locus YEL037C, strain rad23, stronger effect = lower value",0.673 (active)
same,normalized growth,"locus YEL061C, strain CIN8 (second series), stronger effect = lower value",0.448 (active)
same,normalized growth,"locus YER015W, strain faa2, stronger effect = lower value",0.205 (active)
same,normalized growth,"locus YER016W, strain bim1, stronger effect = lower value",0.259 (active)
same,normalized growth,"locus YER111C, strain swi4, stronger effect = lower value",0.639 (active)
same,normalized growth,"locus YER155C, strain BEM2 (second series), stronger effect = lower value",0.6 (active)
same,normalized growth,"locus YFR010W, strain ubp6, stronger effect = lower value",0.535 (active)
same,normalized growth,"locus YGL167C, strain pmr1, stronger effect = lower value",0.166 (active)
same,normalized growth,"locus YGL173C, strain kem1, stronger effect = lower value",0.157 (active)
same,normalized growth,"locus YGL227W, strain vid30, stronger effect = lower value",0.599 (active)
same,normalized growth,"locus YGL240W, strain doc1, stronger effect = lower value",0.112 (active)
same,normalized growth,"locus YGL253W, strain hxk2, stronger effect = lower value",0.243 (active)
same,normalized growth,"locus YHR013C, strain ard1, stronger effect = lower value",0.159 (active)
same,normalized growth,"locus YHR027C, strain rpn1, stronger effect = lower value",0.331 (active)
same,normalized growth,"locus YHR142W, strain chs7, stronger effect = lower value",0.342 (active)
same,normalized growth,"locus YJL092W, strain hpr5, stronger effect = lower value",0.556 (active)
same,normalized growth,"locus YJL095W, strain BCK1 (second series), stronger effect = lower value",0.266 (active)
same,normalized growth,"locus YJL115W, strain asf1, stronger effect = lower value",0.79 (active)
same,normalized growth,"locus YJL129C, strain trk1, stronger effect = lower value",0.251 (active)
same,normalized growth,"locus YJL154C, strain vps35, stronger effect = lower value",0.688 (active)
same,normalized growth,"locus YJL164C, strain tpk1, stronger effect = lower value",0.267 (active)
same,normalized growth,"locus YJL166W, strain qcr8, stronger effect = lower value",0.115 (active)
same,normalized growth,"locus YJL187C, strain SWE1, stronger effect = lower value",0.343 (active)
same,normalized growth,"locus YKL160W, strain elf1, stronger effect = lower value",0.278 (active)
same,normalized growth,"locus YKR026C, strain gcn3, stronger effect = lower value",0.65 (active)
same,normalized growth,"locus YKR091W, strain srl3, stronger effect = lower value",0.476 (active)
same,normalized growth,"locus YLL001W, strain dnm1, stronger effect = lower value",0.499 (active)
same,normalized growth,"locus YLL026W, stronger effect = lower value",0.301 (active)
same,normalized growth,"locus YLL041C, strain sdh2, stronger effect = lower value",0.368 (active)
same,normalized growth,"locus YLR027C, strain aat2, stronger effect = lower value",0.27 (active)
same,normalized growth,"locus YLR221C, strain rsa3, stronger effect = lower value",0.326 (active)
same,normalized growth,"locus YLR258W, strain gsy2, stronger effect = lower value",0.349 (active)
same,normalized growth,"locus YLR262C, strain YPT6 (second series), stronger effect = lower value",0.132 (active)
same,normalized growth,"locus YLR320W, strain mms22, stronger effect = lower value",0.18 (active)
same,normalized growth,"locus YLR342W, strain FKS1, stronger effect = lower value",0.115 (active)
same,normalized growth,"locus YLR357W, strain rsc2, stronger effect = lower value",0.891
same,normalized growth,"locus YLR370C, strain arc18, stronger effect = lower value",0.395 (active)
same,normalized growth,"locus YLR384C, strain iki3, stronger effect = lower value",0.464 (active)
same,normalized growth,"locus YML120C, strain ndi1, stronger effect = lower value",0.389 (active)
same,normalized growth,"locus YMR058W, strain fet3, stronger effect = lower value",0.486 (active)
same,normalized growth,"locus YMR125W, strain sto1, stronger effect = lower value",0.835 (active)
same,normalized growth,"locus YMR129W, stronger effect = lower value",0.411 (active)
same,normalized growth,"locus YMR205C, strain PFK2, stronger effect = lower value",0.278 (active)
same,normalized growth,"locus YMR231W, strain pep5, stronger effect = lower value",0.193 (active)
same,normalized growth,"locus YNL071W, strain lat1, stronger effect = lower value",0.0873 (active)
same,normalized growth,"locus YNL209W, strain ssb2, stronger effect = lower value",0.237 (active)
same,normalized growth,"locus YNL248C, strain rpa49, stronger effect = lower value",0.944
same,normalized growth,"locus YNL322C, strain KRE1 (second series), stronger effect = lower value",0.463 (active)
same,normalized growth,"locus YNR049C, strain mso1, stronger effect = lower value",0.563 (active)
same,normalized growth,"locus YOR001W, strain rrp6, stronger effect = lower value",0.497 (active)
same,normalized growth,"locus YOR070C, strain gyp1, stronger effect = lower value",0.216 (active)
same,normalized growth,"locus YOR080W, strain dia2, stronger effect = lower value",0.381 (active)
same,normalized growth,"locus YOR083W, strain WHI5, stronger effect = lower value",0.318 (active)
same,normalized growth,"locus YOR106W, strain vam3, stronger effect = lower value",0.331 (active)
same,normalized growth,"locus YOR265W, strain rbl2, stronger effect = lower value",0.288 (active)
same,normalized growth,"locus YOR270C, strain vph1, stronger effect = lower value",0.227 (active)
same,normalized growth,"locus YOR290C, strain snf2, stronger effect = lower value",0.61 (active)
same,normalized growth,"locus YPL051W, strain arl3, stronger effect = lower value",0.125 (active)
same,normalized growth,"locus YPL078C, strain atp4, stronger effect = lower value",0.14 (active)
same,normalized growth,"locus YPL106C, strain sse1, stronger effect = lower value",0.359 (active)
same,normalized growth,"locus YPL240C, strain hsp82, stronger effect = lower value",0.412 (active)

# — PubChem BioAssay AID1159580 (chemical genetic matrix, 2015)
